Compounds with a hit are over-represented: about 12% of the library has one in this group of screens.
PLK1 PBD inh: qHTS for Inhibitors of PLK1-PDB (polo-like kinase 1 - polo-box domain): Primary Screen; Potency, µM, for inactives: max response, negative = inhibition, actives largely listed as inhibitors; Plk1 PBD binding of FITC phosphopeptide, fluorescence polarization; Serine/threonine-protein kinase PLK1 (Homo sapiens), P53350; 360,000 compounds, 2.8% hits; note: series mostly up to about 57 µM; nearly all actives have a fitted effect of over 65% in size
Gal4-VP16 FLuc: VP16 counterscreen qHTS for inhibitors of ROR gamma transcriptional activity; Drosophila S2 Gal4-VP16 UAS-luciferase, luminescence, 20 h; 310,000 compounds, 3.5% hits; Potency, µM (highest dose often 53.6 µM), inactives show at the highest dose activity, negative = inhibition, hits mostly inhibitors; AID 2546, 2010;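 note: Gal4-VP16 expression switched on by copper sulfate through the metallothionein promoter; nearly all actives have a fitted effect of over 50% in size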
ALDH1A1 inh: qHTS Assay for Inhibitors of Aldehyde Dehydrogenase 1 (ALDH1A1); Aldehyde dehydrogenase 1A1 (Homo sapiens), P00352; Purified ALDH1A1, NADH fluorescence, propionaldehyde substrate; 220,000 compounds, 7.3% hits; Potency, µM (series often up to 75.3 µM), for inactives: top-dose activity, negative = inhibition, usual class: inhibitors; active = well fitted inhibition curve with a large enough effect, not every such curve was filed as active; inconclusive = small, poorly fitted or top-dose-only effect, or another doubt; inactive = no such curve, though single readings can be large or run the other way;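 note: plate controls were no enzyme wells and a reference inhibitor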
Sfp inh: qHTS Assay for Inhibitors of Bacillus subtilis Sfp phosphopantetheinyl transferase (PPTase). 4'-phosphopantetheinyl transferase ffp (Bacillus subtilis), Q9F4F7. Biochemical Sfp PPTase activity, qHTS. Potency, µM, for inactives: largest response in the series, negative = inhibition, hits mostly inhibitors. 310,000 compounds, 3.5% hits;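 note: the enzyme is Sfp with the accession as filed and its product quenches rhodamine fluorescence; 0% = enzyme reaction without inhibitor and -100% = no enzyme wells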
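Fluorescence-quenching assay: 15 nM Sfp-PPTase preincubated 15 min at room temperature with compound, then 5 uM rhodamine-CoA and 12.5 uM BHQ-2-labelled YbbR peptide added. Fluorescence (ex 525/em 598 nm) read at start and after 30 min; difference gives rate.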
RORg inh: qHTS for inhibitors of ROR gamma transcriptional activity; Nuclear receptor ROR-gamma (Mus musculus), P51450; Drosophila S2 Gal4-RORgamma UAS-luciferase reporter, 20 h; Potency, µM (highest dose often 53.6 µM), inactives show top-dose activity change, negative = inhibition, actives largely listed as inhibitors; 310,000 compounds, 5.4% hits; note: nearly all actives have a fitted effect of over 60% in size
Target sequence (P51450 whole entry, looked up, the tested form may be a part): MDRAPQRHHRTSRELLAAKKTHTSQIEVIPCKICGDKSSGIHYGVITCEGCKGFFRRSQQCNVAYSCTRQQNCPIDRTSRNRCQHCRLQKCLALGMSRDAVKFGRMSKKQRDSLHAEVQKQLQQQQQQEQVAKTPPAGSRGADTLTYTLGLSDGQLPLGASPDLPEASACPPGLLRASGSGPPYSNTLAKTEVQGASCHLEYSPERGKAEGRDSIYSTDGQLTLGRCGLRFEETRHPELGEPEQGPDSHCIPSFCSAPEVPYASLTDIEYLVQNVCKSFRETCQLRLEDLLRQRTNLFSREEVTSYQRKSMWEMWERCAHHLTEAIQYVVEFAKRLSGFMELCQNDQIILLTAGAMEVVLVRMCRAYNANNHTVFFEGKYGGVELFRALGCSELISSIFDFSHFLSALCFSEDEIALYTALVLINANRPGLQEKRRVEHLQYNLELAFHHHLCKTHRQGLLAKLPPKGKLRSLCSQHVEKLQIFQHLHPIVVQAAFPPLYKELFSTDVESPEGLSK
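Schneider cells (Drosophila), stable Gal4 DBD–ROR gamma + UAS-luc; 1 hr cmpd preincubation; Cu2+ induction 700 uM final; 20 hr ambient; luminescence.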
Numbers without * were called inactive; ? = inconclusive; · = no result shown; [ ] = remark or other dose. Unless noted, calls come from the whole dose curve; as a rule, active = well fitted curve in the direction sought with a large enough effect; inconclusive = small, poorly fitted or top-dose-only effect, or another doubt; inactive = no such curve, though single readings can be large; an effect the other way counts as inactive or inconclusive. Unless noted, % is set by controls: 0 for no effect and ±100 for the full control effect; potency is the fitted concentration of half-maximal effect.

SMILES	PLK1 PBD inh	Gal4-VP16 FLuc	ALDH1A1 inh	Sfp inh	RORg inh
CCc1nnc(NC(=O)c2ccc(OC)cc2OC)s1	-11%	10µM*	7.9µM*	-3%	6.3µM*
Cc1ccc(NC(=S)NNC(=S)Nc2cccc(C(F)(F)F)c2)cc1	19µM*	-6%	·	28µM*	-1%
O=C(O)CSc1c2c(nc3cc(C(=O)N4CCOCC4)ccc13)CCCC2	-17%	-11%	-2%	50µM*	5%
Cc1cccc(-n2ccnc2CN2CCC(CO)(Cc3ccccc3)CC2)c1	0%	-4%	·	11%	16µM*
O=C1C=C(c2ccc(F)nc2)C[C@@H](c2ccc3c(c2)OCO3)C1	0%	·	·	·	·
Cc1ccc(S(=O)(=O)N2[C@@H](c3ccc(Cl)cc3)C(C(=O)O)=CC[C@H]2c2ccc(C(C)C)cc2)cc1	19µM*	·	·	·	·
CC(=O)Nc1ccc(NC(=O)C(C)Oc2ccccc2C(=O)NCc2ccccc2)cc1 (configuration not stated)	-7%	·	·	·	·
COc1ccc(NCc2nc3ccccc3n2C)cc1	-3%	-9%	·	7%	?
Cc1nn(-c2ccccc2)c(Cl)c1CN(C(=O)CCl)c1ccc(Cl)cc1	-17%	?	7.1µM*	-6%	-7%[10 µM]
O=C(Nc1ccc2c3c(cccc13)CC2)c1ccccc1	-1%	·	·	·	·
O=C(NCc1ccccc1)C1=C[C@@H](c2ccc(Br)cc2)C[C@@H](OCCCCO)O1	-12%	-12%	25µM*	-2%	-36%
CCC(=O)Nc1ccc2c(c1)OCCO2	-2%	13%	5%	18%	-3%
CC1=NN(c2nc(-c3ccc(C)cc3)cs2)C(=O)C1N=Nc1cccc(O)c1 (configuration not stated)	4.7µM*	5%	?	-15%	-28%
O=C(NC1CCCCC1)c1cc(C(=O)c2ccccc2Br)c[nH]1	3%	-10%	11%	11%	-14%
COc1ccc2[nH]cc(C(=O)CN3CCN(C4CCCCC4)CC3)c2c1	1%	-28%	25µM*	-5%	26%
Nc1ncnc2c1ncn2[C@@H]1O[C@H](C(=O)N(CCC2=CCCCC2)CC2CC2)[C@@H](O)[C@H]1O	-1%	·	·	·	·
Cc1ccc(Cn2c(CN(C)Cc3ccccc3)nc3c2c(=O)n(C)c(=O)n3C)cc1	1%	-2%	7.1µM*	-20%	-16%
Cc1ccc(NS(=O)(=O)c2ccc(Cl)s2)cc1S(=O)(=O)N(C)C	?	13%	3.2µM*	2%	32%
CCc1nc2c(OCc3ccc4c(c3)OCO4)cccn2c1N(C=O)Cc1ccccc1	-2%	·	·	·	·
CC(=O)Nc1cccc(NC(=S)Nc2cccc3ccccc23)c1	-10%	?	·	7%	13µM*
CC(=O)Nc1ccc(S(=O)(=O)N(C)c2ccccc2)cc1	-1%	-1%	1%	19%	-5%
CC(C)C(=O)Nc1ccc(NC(=O)c2cccc3c(Br)cccc23)cc1	27µM*	-1%	·	7%	-1%
CCCC(=O)N1CCC1(C)C(=O)Nc1cccc(F)c1 (configuration not stated)	-6%	·	·	·	·
CCOc1ccc2[nH]c(=O)c(CN(Cc3ccco3)C(=O)c3ccc(Br)cc3)cc2c1	-9%	-16%	4.5µM*	40µM*	24%
COC(=O)[C@@]12C[C@@H](CC(=O)NCCc3ccccc3OC)C(=O)N(Cc3cccc4ccccc34)C1=CCC(C)(C)C2	2%	·	·	·	·
